Compound activity deposited in PubChem BioAssay by National Center for Advancing Translational Sciences (NCATS).
12-LOX inh: ALOX12 (human) lipoxygenase inhibition; purified 12hLO, xylenol orange hydroperoxide absorbance; Potency, µM (top dose mostly 108 µM), for inactives: top-dose activity change, negative = inhibition, actives largely listed as inhibitors; AID 1671190; 580,000 tested, 1.1% active; note: % is set by controls: 0 for no effect and ±100 for the full control effect
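Purified human 12hLO at 150 nM in 25 mM Hepes, 0.01% Triton X-100, pH 7.0, preincubated 15 min at room temperature with compound. Reaction started with 40 uM arachidonic acid, 30 min at room temperature. Hydroperoxide measured by Fe-xylenol orange, 573/405 nm absorbance ratio.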
PLK1 PBD block: PLK1 (human) polo-box domain binding inhibition | P53350 | Plk1 PBD binding of FITC phosphopeptide, fluorescence polarization | Potency, µM, without a hit: max response, negative = inhibition, usual class: inhibitors | 360,000 tested, 2.8% active | AID 720504; note: series mostly up to about 57 µM; % is set by controls: 0 for no effect and ±100 for the full control effect; nearly all actives have a fitted effect of over 65% in size
Target sequence (P53350 whole entry, looked up, the tested form may be a part): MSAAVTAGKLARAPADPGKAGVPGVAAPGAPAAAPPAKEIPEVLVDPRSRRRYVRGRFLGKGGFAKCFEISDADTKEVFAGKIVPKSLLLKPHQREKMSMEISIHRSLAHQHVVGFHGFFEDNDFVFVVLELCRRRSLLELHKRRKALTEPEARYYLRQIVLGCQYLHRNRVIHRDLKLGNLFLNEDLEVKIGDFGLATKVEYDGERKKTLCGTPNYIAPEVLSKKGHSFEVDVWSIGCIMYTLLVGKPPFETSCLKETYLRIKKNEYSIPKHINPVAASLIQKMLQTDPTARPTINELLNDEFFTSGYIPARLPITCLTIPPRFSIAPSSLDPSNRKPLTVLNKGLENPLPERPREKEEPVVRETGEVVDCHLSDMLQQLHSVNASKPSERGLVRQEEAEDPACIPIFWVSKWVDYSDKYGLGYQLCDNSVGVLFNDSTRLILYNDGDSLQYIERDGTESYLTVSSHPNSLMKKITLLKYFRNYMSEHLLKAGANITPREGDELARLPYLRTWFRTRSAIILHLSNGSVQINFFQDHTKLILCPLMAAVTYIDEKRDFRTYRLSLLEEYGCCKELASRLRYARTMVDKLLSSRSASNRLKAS
G9a block: G9a (human) methyltransferase inhibition; G9a H3K9 monomethylation, AlphaScreen, 2 h; Potency, µM (top dose mostly 102 µM), for the others: at the highest dose activity, negative = inhibition, usual class: inhibitors; 350,000 tested, 8.8% active; note: % is set by controls: 0 for no effect and ±100 for the full control effect; nearly all actives have a fitted effect of over 75% in size
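G9a (20 nM) preincubated 15 min RT with compounds, then 500 nM biotinylated H3K9 peptide and 20 uM SAM added; 2 h RT reaction. Monomethyl-H3K9 product detected by AlphaScreen with anti-H3K9me1 antibody, streptavidin donor and anti-rabbit IgG acceptor beads.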
JMJD2A Tudor inh: inhibitors of human JMJD2A Tudor domain. AlphaScreen JMJD2A-Tudor / H3K4me3 peptide binding. Potency, µM (highest dose often 114 µM), without a hit: top-dose activity change, negative = inhibition, usual class: inhibitors. 390,000 tested, 4.4% active. O75164; note: % is set by controls: 0 for no effect and ±100 for the full control effect; nearly all actives have a fitted effect of over 50% in size
HP1b binding inh: inhibitors of HP1-beta chromodomain binding to methylated histone tails; AlphaScreen HP1-beta / biotin-H3K9me3 peptide binding; Potency, µM (doses to about 114 µM), inactives show at the highest dose activity change, negative = inhibition, usual class: inhibitors; 390,000 tested, 0.56% active; note: nearly all actives have a fitted effect of over 70% in size
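AlphaScreen: HP1-beta (50 nM) preformed 30 min with biotin-H3(1-18)K9me3 peptide (50 nM) in PBS pH 7.4, 0.01% Tween-20. Compound added for 30 min at RT, then streptavidin donor/nickel chelate acceptor beads (10 ug/mL) for 30 min.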
BAZ2B block: BAZ2B (human) inhibition; Q9UIF8; AlphaScreen BAZ2B-H3K14Ac peptide displacement; Potency, µM (highest dose often 114 µM), for inactives: top-dose activity change, negative = inhibition, actives largely listed as inhibitors; 360,000 tested, 4.4% active; AID 504333; note: % is set by controls: 0 for no effect and ±100 for the full control effect; nearly all actives have a fitted effect of over 60% in size
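AlphaScreen luminescence quantifies BAZ2B engagement of H3K14Ac peptide; the protein and biotinylated peptide are both at 50 nM final, buffer PBS pH 7.4 with 0.01% Tween-20, all steps at room temperature.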
Numbers without * were called inactive; ? = inconclusive; · = no result shown; ! = not confirmed by another sample; [ ] = dose if it differs, or a comment. Compounds with a hit are over-represented: about 9% of the library has one in this group of screens. Calls come from the whole dose curve; as a rule, active = well fitted curve in the direction sought with a large enough effect; inconclusive = small, poorly fitted or top-dose-only effect, or another doubt; inactive = no such curve, though single readings can be large; an effect the other way counts as inactive or inconclusive. Potency is the fitted concentration of half-maximal effect.

SMILES	12-LOX inh	PLK1 PBD block	G9a block	JMJD2A Tudor inh	HP1b binding inh	BAZ2B block
O=C(CSc1nnc2c(n1)[nH]c1ccccc12)NCc1ccco1	-14.9%	29.9µM*	10µM*	-28.6%	18.9%	?
COc1ccc(NC(=O)CC2Nc3ccccc3NC2=O)cc1 (stereo not drawn)	30.4%	·	-4.3%[59 µM]	-5.6%	24.2%	-0.7%
NC(=O)C1CCN(C(=O)COc2ccc(S(=O)(=O)NC3CCCC3)cc2)CC1	10.7%	-10.0%	?	-14.5%	1.0%	-7.2%
CN1c2ccccc2C(C)(C)C12CC(CCl)=NO2 (stereo not drawn)	·	-4.9%	-10.3%[2.33 µM]	-20.7%	22.6%	-6.1%
COc1cc2ccccc2cc1C(=O)O	-3.6%	-1.6%	-49.2%[59 µM]	4.1%	22.6%	-27.3%
CC1CCCCC1NC(=O)c1cccc(S(=O)(=O)N2CCN(C)CC2)c1 (stereo not drawn)	10.2%	-6.3%	44.7µM*	-19.3%	7.3%	-6.0%
CCc1ccc(N=C2NC(=O)/C(=C/c3cc(OC)c(OC)c(OC)c3)S2)cc1	4.6%	-2.1%	26.5%	-32.2%	30.0%	-1.5%
Cc1ccc(C(=O)NNC(=O)c2ccc(NC(=O)C(C)(C)C)cc2)cc1	0.3%	6.1%	20.0%	-2.7%	31.7%	2.8%
C=CCn1cc(/C=C/c2cc[n+](C)cc2)c2ccccc21	?	34.8%	50.1µM*	-12.2%	-5.1%	50.1µM*
Cc1cc(C)c2c(n1)sc1c(N3CCN(CCO)CC3)ncnc12	9.6%	-3.0%	1.1%[12.7 µM]	-30.4%	-1.3%	3.1%
O=C(c1ccco1)N1CCN(Cc2ccccc2F)CC1	-37.4%	-1.7%	28.2µM*	28.2µM*	?	?
Cc1ccnc(NC(c2ccsc2)c2ccc3ccc(C)nc3c2O)c1 (stereo not drawn)	?	2.99µM*	-151.7%[59 µM]	?	?	?
CN(CC1CCOCC1)C(=O)c1cc(F)cc(F)c1	38.2%	·	·	·	·	·
O=C(Nc1ccc(-c2ccccc2)cc1)c1ccccc1F	-93.4%	·	·	·	·	·
CC(=O)N1CCC2(CC1)C(C#N)=C(N)Oc1c2sc2nc(C)cc(C)c12	-13.3%	-7.8%	11.2µM*	-21.2%	43.2%	-34.4%
CCCCN1C(=O)[C@@H]2C[C@@H](O)CN2C2(CN(Cc3ccc(NC(C)=O)cc3)C2)C1=O	12.0%[176 µM]	·	·	·	·	·
CC1(c2ccc(Cl)cc2)NC(=S)N2C1NC(=S)N2c1ccccc1 (stereo not drawn)	?	-22.5%	-113.5%[59 µM]	-29.8%	27.0%	50.1µM*
O=C(c1cnn2c1NC(c1ccc(Br)cc1)CC2C(F)(F)F)N1CCN2CCCC2C1 (stereo not drawn)	0.8%	-8.6%	?	-17.6%	-6.6%	·
Cc1ccc(C)c(CN2CCCNC2=O)c1	0.0%	-11.8%	44.7µM*	-14.7%	20.8%	?
CCOC(=O)C1=C(C)N=c2sc(=Cc3cc(Cl)c(OCC(=O)O)c(Cl)c3)c(=O)n2C1c1cccc(OC)c1 (stereo not drawn)	?	26.7µM*	·	·	·	·
CSCCC(NC(=O)c1ccccc1)C(=O)OCC(=O)Nc1ccc(C)c(Cl)c1 (stereo not drawn)	?	21.2µM*	?	-89.3%[57.1 µM]	?	13.1%
CSCCC(NC(=O)c1cccc(S(=O)(=O)N2CCOCC2)c1)C(=O)Nc1cccc(C)c1 (stereo not drawn)	-9.5%	0.1%	10µM*	-2.0%	19.7%	-4.0%
O=C(/C=C/c1ccco1)NC(=S)Nc1ccc(O)c(-c2nc3ccccc3s2)c1	?	-19.6%	39.8µM*	?	-1.4%	-3.5%
Cc1ccc(Cl)cc1N1CCN(S(=O)(=O)c2cn(C)cn2)CC1	-15.8%	-2.4%	-0.4%	-14.1%	16.3%	-1.0%
COc1cc2c3c(c1)/C(=C1/SC(NC(C)=O)=NC1=O)C(=O)N3C(C)(C)C=C2C	?	-13.1%	?	?	?	20µM*
SMILES	12-LOX inh	PLK1 PBD block	G9a block	JMJD2A Tudor inh	HP1b binding inh	BAZ2B block
CCCc1nc(C(=O)N(C)Cc2cnn(-c3ccccc3C)c2)cs1	30.1%	·	·	·	·	·
COc1ccc(Br)cc1C(=O)NC(=S)Nc1ccc(CN2CCOCC2)cc1	-8.3%	-13.3%	-8.4%[0.0925 µM]	?	-1.3%	25.1µM*
Cc1cc(N2CCN(C)CC2)ccc1NC(=O)c1c2c(nc3ccccc13)CCN(Cc1ccccc1)C2	·	1.9%	35.5µM*	?	-13.5%	?
O=C(NC(=S)Nc1ccc(N2CCCCC2)cc1)c1cccs1	-53.7%	-14.5%	14.1µM*	35.5µM*	39.8µM*	14.1µM*
Cc1cc(NC(=O)CSc2nnc3ccc(-c4ccc(F)cc4)nn23)no1	14.3%	5.2%	50.1µM*	-14.8%	-1.0%	-7.4%
CC1CCN(CCCNC(=O)CN2C(=O)CSc3ccc(S(=O)(=O)N4CCC(C)CC4)cc32)CC1	-0.2%	2.5%	3.6%[59 µM]	56.2µM*!	?	-7.0%
COc1cccc(N2CCN(c3ncc4c(n3)CCN(Cc3ccc(Br)cc3)C4)CC2)c1	?	·	6.8%[12.7 µM]	56.2µM*	-21.2%	22.4µM*
Cc1ccc(N2CC(C(=O)NCCS(=O)(=O)N3CCN(c4ccccc4F)CC3)CC2=O)cc1 (stereo not drawn)	9.0%	10.6µM*	-7.7%[59 µM]	15.8µM*!	0.9%	-14.6%
O=C(Nn1c(-c2ccc(Br)cc2)nc2ccccc2c1=O)c1ccc([N+](=O)[O-])cc1	-10.9%	-24.6%	0.1%[59 µM]	-24.2%	0.4%	-33.1%
CCOc1ccc(-c2cn3c(n2)sc2cc(C(=O)NCCCc4ccccc4)ccc23)cc1	-17.7%	·	22.4µM*	4.3%	39.2%	-15.8%
Cc1cccc(N2C(=O)C(O)=C(C(=O)c3cccs3)C2c2ccc(C(C)C)cc2)n1 (stereo not drawn)	?	-22.6%	?	-25.3%	5.2%	-32.2%
COc1ccc(NC(=S)c2ccc3ccccc3n2)cc1	·	6.7µM*	7.94µM*	39.8µM*	10µM*	11.2µM*
O=C1OCCN1C(=O)[C@H]1[C@H](c2ccc(Cl)cc2)C(c2ccc(F)cc2)=NN1c1ccccc1	?	-6.5%	94.0%[59 µM]	-2.2%	105.6%	·
CCCCC(c1nnnn1C(C)C)N1CCN(C(=O)c2ccco2)CC1 (stereo not drawn)	?	-24.0%	50.1µM*	?	26.2%	-9.2%
Cc1ccc(NC(=S)c2ccc3ccccc3n2)c(C)c1	-26.7%	13.4µM*	8.91µM*	?	11.2µM*	12.6µM*
O=S(=O)(c1cc(Cl)ccc1Cl)n1cccn1	-12.4%	-1.6%	-3.7%	5.2%	44.7%	5.9%
CCOc1ccc(Nc2nc(N)nc(CN(C)C3CCCCC3)n2)cc1	13.0%	5.1%	11.4%	20µM*	31.6%	28.2µM*
Cc1ccc(NC(=O)Nc2cccc3ccccc23)cc1	4.4%	-2.6%	·	-5.3%	24.8%	19.2%
CC(=O)Nc1ccc(S(=O)(=O)N2CCN(c3ccc(C)c(C)c3)CC2)cc1	-10.8%	·	1.3%[59 µM]	-17.9%	20.5%	-21.7%
